Data on nine molecules can be found in PubChem BioAssay (NCI).

Common to all, as to test: NCI-60 one-dose screen, 48 h (100 = growth as untreated, 0 = no growth, -100 = all killed)
One assay relates to DU-145 prostate. The following applies: 10 µM unless noted.
The subject of another assay is K-562 leukemia. The following applies: 10 µM unless noted.
Another assay has as its system MALME-3M melanoma. The settings on record: 10 µM unless noted.
For the next assay, the system named is MDA-MB-231 breast. The following applies: 10 µM unless noted.
The test system of another assay is RXF 393 renal. The following applies: 10 µM unless noted.
The next assay has as its system SF-268 CNS. The following applies: 10 µM unless noted.
The test system of a further assay is SF-295 CNS. The settings on record: 10 µM unless noted.
The test system of a further assay is SF-539 CNS. The following applies: 10 µM unless noted.
For a further assay, the system named is UACC-257 melanoma. The settings on record: 10 µM unless noted.
The subject of the next assay is M14 melanoma. The settings on record: 10 µM unless noted.
In another assay the test system is HCT-15 colon. The following applies: 10 µM unless noted.
A further assay has as its system HT29 colon. The settings on record: 10 µM unless noted.
The test system of a further assay is SNB-75 CNS. The settings on record: 10 µM unless noted.
Another assay deals with SNB-19 CNS. The following applies: 10 µM unless noted.
The next assay deals with U251 CNS. The settings on record: 10 µM unless noted.
The next assay deals with PC-3 prostate. The following applies: 10 µM unless noted.
In the next assay the test system is SK-MEL-5 melanoma. The settings on record: 10 µM unless noted.
Another assay deals with UACC-62 melanoma. The settings on record: 10 µM unless noted.
The test system of a further assay is LOX IMVI melanoma. The following applies: 10 µM.
The test system of a further assay is SK-MEL-28 melanoma. The following applies: 10 µM unless noted.

This is part of a sample that, as a whole, favours compounds with a hit. Of some 83,000 tested, about 20% had one in any assay.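 Cells were grown in 96-well plates and exposed to the test compound at a single concentration for 48 hours; results are reported as percent growth, with values below 10 considered active.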 A number with no mark means an inactive call. The source made the active and inactive calls.

With `CN=C(N)N/N=C(\c1ccccc1)c1ccc(Br)cc1`, the growth is -9.2% (active) with DU-145 prostate; -6.02% (active) with K-562 leukemia; 25.9% in the assay with MALME-3M melanoma; -9.39% (active) in the assay on MDA-MB-231 breast; -0.626% (active) in the assay with RXF 393 renal; 11.9% with SF-268 CNS. For the same molecule, the growth was -46% (active) with SF-295 CNS; -19.2% (active) with SF-539 CNS; 47.2% with UACC-257 melanoma; -13.1% (active) with M14 melanoma; 12.4% in the assay with HCT-15 colon; -7.67% (active) in the assay with HT29 colon. Moreover, the growth in the assay with SNB-75 CNS was 9.3% (active); with SNB-19 CNS, 62.2%; in the assay with U251 CNS, -9.13% (active); in the assay with PC-3 prostate it was 12.6%; with SK-MEL-5 melanoma, -36.7% (active); in the assay with UACC-62 melanoma it was 33.8%. The growth with LOX IMVI melanoma was 0.411% (active).
As to `CN1CCC(CN2c3ccccc3Sc3ccccc32)C1` (stereo not given), the growth in the assay with DU-145 prostate is 92.4%; with K-562 leukemia, 38%; with MALME-3M melanoma, 79.8%; with MDA-MB-231 breast it was 59.5%; in the assay with RXF 393 renal, 91.4%; in the assay with SF-268 CNS, 89.2%. In addition, the growth in the assay on SF-295 CNS is 95.7%; with SF-539 CNS, 86.3%; in the assay on UACC-257 melanoma, 88.6%; in the assay on M14 melanoma it was 73.6%; in the assay on HCT-15 colon it was 83.9%; with HT29 colon, 45.8%. The growth was 57.7% with SNB-75 CNS; 98.1% in the assay on SNB-19 CNS; 91.1% in the assay on U251 CNS; 63.6% with PC-3 prostate; 76.6% in the assay with SK-MEL-5 melanoma; 90.4% in the assay with UACC-62 melanoma. Besides, the growth in the assay with LOX IMVI melanoma is 76.5%.
Regarding `O=C(C[P+](c1ccccc1)(c1ccccc1)c1ccccc1)c1ccccc1`, the growth was 102% in the assay on DU-145 prostate; 84% in the assay with K-562 leukemia; 110% in the assay with MALME-3M melanoma; 84.5% in the assay on MDA-MB-231 breast; 107% in the assay on RXF 393 renal; 94.6% in the assay on SF-268 CNS. For the same molecule, the growth is 87.4% with SF-295 CNS; 104% with SF-539 CNS; 101% with UACC-257 melanoma; 106% in the assay on M14 melanoma; 97.5% in the assay with HCT-15 colon; 87.4% in the assay with HT29 colon. Further, the growth in the assay on SNB-75 CNS is 83.6%; with SNB-19 CNS, 94.4%; with U251 CNS it was 96.7%; with PC-3 prostate, 74.7%; in the assay with SK-MEL-5 melanoma, 104%; in the assay with UACC-62 melanoma, 79.5%. Also, the growth was 70.6% in the assay with LOX IMVI melanoma and 109% in the assay with SK-MEL-28 melanoma.
Consider `NCCCN(CCCN)CCCNCc1c2ccccc2c(CNCCCN(CCCN)CCCN)c2ccccc12`, for which the growth in the assay with DU-145 prostate was 100%; in the assay on K-562 leukemia, 83.3%; in the assay on MALME-3M melanoma, 51.7%; in the assay on MDA-MB-231 breast, 102%; in the assay with RXF 393 renal it was 98.4%; in the assay on SF-268 CNS, 88.7%. Also, the growth is 100% in the assay with SF-295 CNS; 91.8% in the assay on SF-539 CNS; 93.2% with UACC-257 melanoma; 98.8% with M14 melanoma; 110% in the assay with HCT-15 colon; 91.9% in the assay with HT29 colon. Further, the growth with SNB-75 CNS is 104%; in the assay on SNB-19 CNS it was 106%; in the assay with U251 CNS, 115%; in the assay with PC-3 prostate, 90.8%; in the assay on SK-MEL-5 melanoma, 98.6%; with UACC-62 melanoma, 98.2%. Also, the growth in the assay with LOX IMVI melanoma is 99.8%; in the assay on SK-MEL-28 melanoma, 106%.
In the case of `COc1cc(/C=C/C(=O)CC(=O)/C=C/c2ccc(O)c(OC)c2)ccc1O`, the growth with DU-145 prostate is 40.6%; in the assay on K-562 leukemia, 12.5%; in the assay on MALME-3M melanoma, 60.3%; in the assay on MDA-MB-231 breast, 82.3%; in the assay with RXF 393 renal, 20.3%; in the assay on SF-268 CNS, 44.9%. Also, the growth was 102% in the assay on SF-295 CNS; 14.8% in the assay on SF-539 CNS; 53.6% in the assay on UACC-257 melanoma; 7.15% (active) with M14 melanoma; 13.8% with HCT-15 colon; -20.3% (active) with HT29 colon. Further, the growth in the assay with SNB-75 CNS was 7.11% (active); in the assay with SNB-19 CNS it was 48.2%; in the assay with U251 CNS, 18.5%; in the assay on PC-3 prostate it was 36.8%; in the assay with SK-MEL-5 melanoma it was 71%; with UACC-62 melanoma it was 53.5%. Besides, in the assay on LOX IMVI melanoma, the growth was 8.79% (active).
For `COC1=CC(=O)c2c(O)c3c(c(O)c2C1=O)CC(C)(O)OC3` (stereo not given), the growth in the assay on DU-145 prostate is 12.7%; in the assay with K-562 leukemia, 13.4%; with MALME-3M melanoma, -96.6% (active); in the assay with MDA-MB-231 breast it was 28.3%; in the assay on RXF 393 renal it was 11.1%; with SF-268 CNS it was 18.3%. The growth with SF-295 CNS was 5.39% (active); with SF-539 CNS it was -2.19% (active); with UACC-257 melanoma it was 5.54% (active); in the assay on M14 melanoma it was -52.4% (active); in the assay with HCT-15 colon, 0.909% (active); with HT29 colon, -10.8% (active). Besides, the growth is 41.8% in the assay on SNB-75 CNS; 7.01% (active) with SNB-19 CNS; 17.3% in the assay with U251 CNS; 8.93% (active) in the assay with PC-3 prostate; -92.4% (active) with SK-MEL-5 melanoma; -14.2% (active) with UACC-62 melanoma. In addition, in the assay with LOX IMVI melanoma, the growth was 11.4%.
As for `CN(C)c1ccc(/C=C/c2cc[n+](C)c(/C=C/c3ccc(N(C)C)cc3)c2)cc1`, the growth is 23% in the assay with DU-145 prostate; 4.82% (active) with K-562 leukemia; 1.82% (active) in the assay on MALME-3M melanoma; 8.47% (active) in the assay on MDA-MB-231 breast; 28.3% with RXF 393 renal; 24.2% in the assay on SF-268 CNS. Further, the growth with SF-295 CNS was -3.21% (active); in the assay on SF-539 CNS it was 27.1%; with UACC-257 melanoma, -18.8% (active); in the assay on M14 melanoma, 14.4%; in the assay on HCT-15 colon it was 19.5%; in the assay on HT29 colon, -7.82% (active). For the same molecule, the growth with SNB-75 CNS was 22.3%; in the assay on SNB-19 CNS, 27%; in the assay with U251 CNS, 15.3%; with PC-3 prostate it was 3.98% (active); in the assay on SK-MEL-5 melanoma, -95.6% (active); in the assay with UACC-62 melanoma, 12.3%. In addition, the growth in the assay on LOX IMVI melanoma was 12.3%; in the assay with SK-MEL-28 melanoma, 20.6%.
In the case of `O=C(c1ccccc1)N(CCCl)C(=O)N(CCCl)C(=O)c1ccccc1`, the growth is 109% in the assay with DU-145 prostate; 95.5% in the assay on K-562 leukemia; 95.2% in the assay with MALME-3M melanoma; 82.1% in the assay with MDA-MB-231 breast; 104% in the assay with RXF 393 renal; 102% with SF-268 CNS. In addition, the growth in the assay with SF-295 CNS was 81.6%; in the assay with SF-539 CNS it was 94.7%; with UACC-257 melanoma it was 101%; in the assay on M14 melanoma it was 101%; in the assay on HCT-15 colon it was 99.4%; with HT29 colon, 97.4%. In addition, the growth in the assay with SNB-75 CNS was 98.8%; in the assay on SNB-19 CNS it was 90.5%; in the assay with U251 CNS it was 102%; in the assay on PC-3 prostate, 88.5%; in the assay on SK-MEL-5 melanoma it was 96.2%; in the assay with UACC-62 melanoma it was 93.8%. In addition, the growth in the assay on LOX IMVI melanoma was 88.2%; in the assay with SK-MEL-28 melanoma, 106%.
For the molecule `NC(=Nc1nc(-c2ccccn2)cc2ccccc12)c1ccccn1`, the growth is 1.76% (active) in the assay with DU-145 prostate; -22.8% (active) with K-562 leukemia; 19% in the assay on MALME-3M melanoma; 47.8% in the assay with MDA-MB-231 breast; 1.1% (active) in the assay on RXF 393 renal; 13.1% in the assay with SF-268 CNS. The growth in the assay on SF-295 CNS was 17.9%; in the assay on SF-539 CNS it was -18.6% (active); with UACC-257 melanoma, -4.44% (active); in the assay with M14 melanoma it was -55% (active); in the assay on HCT-15 colon, 21.5%; in the assay with HT29 colon, 13.6%. Besides, the growth is 41% with SNB-75 CNS; 22.5% in the assay with SNB-19 CNS; 10.3% in the assay on U251 CNS; 20.6% in the assay on PC-3 prostate; -79.4% (active) in the assay on SK-MEL-5 melanoma; 3.59% (active) in the assay on UACC-62 melanoma. Further, the growth with LOX IMVI melanoma was -5.24% (active).
